# Test results: ChEMBL document CHEMBL3988442, “University of Dundee, Small-Polar-MMV Screening Library” (2021)
# Among all 48,000 compounds or so, about 13,000 (27%) showed an effect of 50% or more. This is one part of the list.
# Tested on: Wolbachia pipientis
# Test: Anti-Wolbachia Cell-Based Screen
# Assay type: functional
# Parameters: scale not given: in the data most compounds retested in dose-response had high values
# Conditions: 5 µM
row,SMILES,Percent Effect [%]
1,Cc1cnc(N2CC[C@@H](N3CCOCC3)[C@@H]2Cc2ccncc2)nc1.O=C(O)C(F)(F)F.O=C(O)C(F)(F)F,-9.199
2,O=C(Nc1ccccc1)N1C[C@@H]2OCCN(C(=O)c3ccco3)[C@@H]2C1,7.532
3,CCc1ccccc1C(=O)N1CCCC1CC(=O)c1cnn(C)c1 (stereo not drawn),88.86
4,CN(C)c1ccc(C(=O)NCCCc2ccccn2)cn1,11.7
5,Cc1nn(C)cc1CN1CCN(CC2(c3ccccc3)CC2)CC1,110.9
6,Cn1ccnc1SCC(=O)NCCC1CCCO1 (stereo not drawn),1.622
7,O=C(CN1CCOc2ccc(Cl)cc21)NCCCn1ccnc1,9.044
8,CC(C)(C)C(=O)N1CCC2(CC1)CC(Oc1ccccc1)CO2 (stereo not drawn),-1.342
9,CC(=O)N1CCC2(C1)c1ccccc1S(=O)(=O)N2C (stereo not drawn),115.8
10,Cc1cc(C(=O)NC2(c3ccc(Br)cc3)CC2)n(C)n1,77.44
11,CCOc1cc(N2CCN(C(=O)c3ccc(OC)cc3)CC2)nc(C)n1,6.189
12,O=C(O)C(F)(F)F.c1coc(CN2CCCn3c(nnc3Cn3cccc3)C2)c1,110.6
13,COc1ncccc1NC(=O)N(Cc1ccco1)C1CC1,106.8
14,COc1ccccc1NC(=O)c1ccc(C)n1C,99.48
15,Cc1ccc(NC(=O)c2nc3c(s2)CCCN3C(=O)C2CC2)cn1.O=C(O)C(F)(F)F,7.338
16,CC(C)N1CCCc2sc(C(=O)NC3CC3)nc21,-0.2474
17,CN(C)S(=O)(=O)c1ccc(CNC(=O)C2CC2)cc1,8.545
18,COC[C@@]12CCC[C@@H]1CN(C(=O)COc1ccccc1OC)C2,104.3
19,CCC(CC)NC(=O)c1cccnc1N1CCCC1c1ccccn1 (stereo not drawn),119.8
20,COc1ccc(CCC(=O)N2CCCC2Cn2cc(C)cn2)cc1F (stereo not drawn),-0.1438
21,CN(C)CC1CN(c2cnc3ccccc3n2)CCO1 (stereo not drawn),11.03
22,CCOCC1CN(S(C)(=O)=O)Cc2ncn(CC3CC3)c21 (stereo not drawn),-5.705
23,N#Cc1ccc(CN2CCN(C(=O)c3cc(C4CC4)[nH]n3)CC2)cc1,-3.632
24,COC(=O)[C@@H](NC(=O)c1coc(COc2cccc(F)c2)n1)C(C)C,-6.139
25,CC(C)(C)c1cc(NC(=O)C2CCCO2)n(-c2ccccn2)n1 (stereo not drawn),-31.1

row,SMILES,Percent Effect [%]
1,O=C(NC1CCN(Cn2nc(-c3ccccc3)oc2=O)CC1)C1CC1,15.64
2,O=C(Nc1ccccc1)N1C[C@H]2C[C@H](C(=O)N3CCCC3)[C@@H](C1)O2,100.5
3,O=C(Nc1ccccc1-c1cccs1)N1CCOCC1,-11.7
4,CCNc1cc2c(nn1)CCN(C(=O)c1ccc3cc[nH]c3c1)C2,0.8681
5,O=C([C@H]1C[C@H]2OCC[C@H]2N(C(=O)c2cnccn2)C1)N1CCCCO1,-3.887
6,CCN1CCO[C@@H]2CN(C(=O)COC3CCCC3)C[C@@H]2C1.O=C(O)C(F)(F)F,2.686
7,COC(=O)CCNC(=O)c1ccc(NC(=O)N(C)CC(C)C)cc1,21.34
8,CC(C)(C)OC(=O)NC1CCCN(Cc2cccs2)C1 (stereo not drawn),5.758
9,CN(C)CC1CN(C(=O)CCc2ccccc2)Cc2nccn2C1.O=C(O)C(F)(F)F (stereo not drawn),96.55
10,CC(=O)Nc1nc(COc2nc(C)no2)cs1,-3.939
11,CC(=O)N1CCC(N2CCOC[C@H]2c2nc(-c3ccccc3)c[nH]2)CC1,-17.76
12,CC1CCCCN1S(=O)(=O)NCCN/C(O)=C1/N=CC=CC1=O (stereo not drawn),-4.587
13,CC(C)Nc1nc2c(c(N(C)C)n1)CCN(Cc1nccn1C)CC2.O=C(O)C(F)(F)F,-14.43
14,c1cc(-c2cnccn2)cc(-c2ccn(CCCN3CCCCC3)n2)c1,-2.928
15,COc1ccc(OC2CCN(Cc3ccn(C)c(=O)c3)CC2)cc1,90.95
16,O=C(CCc1c(F)cccc1F)N1CCCCC1Cn1cccn1 (stereo not drawn),126.8
17,Cc1ccc(C(=O)NCCNCC2CNc3ccnn3C2)cc1 (stereo not drawn),-8.644
18,O=S(=O)(CCCn1cncn1)Cc1cccc(F)c1,2.155
19,CCOc1cccc2c1OCC(C(=O)NS(=O)(=O)c1cccs1)=C2,95.96
20,CCOCC1CN(c2ncc(F)cn2)Cc2cn(CC)nc21 (stereo not drawn),-1.494
21,CC(C)C[C@H](NC(=O)c1cc(-c2cccn2C)n[nH]1)C(N)=O,6.399
22,Cc1noc(C)c1CCC(=O)N1CCOCC1CC(=O)N1CCCC1 (stereo not drawn),72.16
23,Cc1cnc(NC(=O)c2ccc(C3CCCN3CC(C)C)s2)s1 (stereo not drawn),-4.424
24,COc1ccc(C2OC(COc3ccc(C)cc3)=NN2C(C)=O)cc1 (stereo not drawn),120.9
25,Cc1cnc(C)c(-c2cccc(-c3ccn(CCN4CCCC4)n3)c2)n1,7.439

row,SMILES,Percent Effect [%]
1,CCN(CC)C(=O)CCNC(=O)N1CCC(c2ccccc2)C1 (stereo not drawn),4.092
2,OC(COCc1ccccc1F)CN1CCc2c(ncn2C2CC2)C1 (stereo not drawn),-3.372
3,Cc1nn(C)c(C)c1C1CCCN1C(=O)CCCNc1ncccn1 (stereo not drawn),79.99
4,CCn1ccnc1CNCC1CCCN1c1cc(NC)ncn1 (stereo not drawn),-2.475
5,c1ccc(-c2nccc(N3CCc4c(ncn4C4CC4)C3)n2)cc1,-6.711
6,COc1cc(F)ccc1-c1nc2c([nH]1)c(C1CC1)nn2C,1.853
7,C[C@H](CCO)NS(=O)(=O)c1ccc(Br)cn1,0.586
8,COC(=O)Cn1c(=O)nc2n1C(=O)N(c1ccc(Cl)cc1)C2,5.835
9,Cc1cc(C2CCCN2CCCc2nc3ccccc3o2)on1 (stereo not drawn),8.097
10,CCn1cnnc1C1CCN(C(=O)c2cc3c(s2)CCC3)CC1,-8.588
11,O=S(=O)(NCC1(O)CCCC1)c1ccccc1Br,2.398
12,Cc1ccccc1NC(=O)NCCn1nc(C(F)(F)F)n(C)c1=O,4.371
13,O=C(O)c1cc2c(nc1O)CC(c1cccs1)CC2=O (stereo not drawn),17.51
14,Cc1ccc(CN2Cc3nnn(C)c3C(COCC3CC3)C2)o1.O=C(O)C(F)(F)F (stereo not drawn),1.722
15,CCCn1cc(C(=O)NCCC(=O)NC2CCCCC2)c(C)n1,-18.08
16,CCc1ncnc2c1CCN(C(=O)N1CCCC1)CC2,16.14
17,Cc1noc2ncc(S(=O)(=O)Nc3cc(CC(C)(C)C)[nH]n3)cc12,-3.68
18,COc1c(CNCCC(=O)Nc2cccc(C)n2)c(C(C)C)nn1C,-41.29
19,CC(=O)c1cc(CN2C[C@H]3CC[C@@H]2CN(S(C)(=O)=O)C3)cs1,11.24
20,CCCC(=O)N(CCCN1CCOCC1)c1nc2c(C)ccc(Cl)c2s1.Cl,32.82
21,CNC(=O)c1cccnc1NCCOc1ccc(CC#N)cc1,4.731
22,COc1ccc(C[C@H]2CN(C3CCOCC3)CC[C@@H]2OCC2CC2)cc1.O=C(O)C(F)(F)F,-34.49
23,CNC(=O)c1ccc(-c2ccc(CNC(=O)COC)cc2)nc1C,125.2
24,COCCn1ccc2ccc(C(=O)O)cc21,99.17
25,CC(C)S(=O)(=O)NCC1CCCN(C(=O)c2ccc(Cl)cc2)C1 (stereo not drawn),-24.01

row,SMILES,Percent Effect [%]
1,Cc1nnc(SCCCNC(=O)c2ccc3c(c2)OCO3)s1,-1.096
2,Cc1cccc(CN2CCC(n3cc(CCO)nn3)CC2)c1C,4.105
3,Cc1ccc(C(C(=O)NCCc2nc(C)cc(C)n2)N(C)C)cc1 (stereo not drawn),11.55
4,COCC[C@]1(O)CCN(c2ncc(Cl)cc2F)C[C@H]1C,-5.057
5,Cc1nccc(-c2ccccc2)c1C(=O)N1CC[C@](C)(O)C(C)(C)C1,-0.4275
6,Cn1ccnc1-c1cn(CCCc2csc(N)n2)nn1,106.8
7,CCNc1ccnc(NC2CCN(C(=O)c3ccc(C)cc3)CC2)n1,10.68
8,CCOc1cc(C(=O)N2CCCC(c3noc(C)n3)C2)ccc1OC (stereo not drawn),123.2
9,Cc1oncc1C(=O)N1CC[C@H]2[C@@H]1CCC(=O)N2CC1CCOCC1,95.19
10,O=C(c1cnc(-c2ccccn2)s1)N1CCCC(n2cccn2)C1 (stereo not drawn),116.5
11,CNc1ncc(CN(C)C(=O)CCc2cc3n(n2)CCCNC3)cn1,-7.945
12,CC(C)(C)Oc1ccncc1NCc1cscn1,-14.11
13,CNS(=O)(=O)CCCN1CCN(C(C#N)c2ccccc2)CC1 (stereo not drawn),112.4
14,Cc1cc2cc(C(=O)N[C@@H]3CC[C@@H](N4CCNC(=O)C4)[C@@H]3O)ccc2o1,121.8
15,CC(O)CN1CCN(C(=O)c2cn(-c3ccccc3Cl)nn2)CC1 (stereo not drawn),5.18
16,COCCCN1C(=O)CC[C@H]2CN(c3cnc4ccccc4n3)CC[C@H]21,2.221
17,CNC(=O)C1(c2cnccn2)CCCN1C(=O)c1ccccc1OC (stereo not drawn),2.763
18,CC(=O)c1cccc(OCCCC(=O)N(C)Cc2cnc(C)s2)c1,-4.275
19,CS(=O)(=O)c1ccc(NC(=O)NCc2ccc(F)cc2)cn1,9.509
20,CC(O)C1CCN(c2cc(Cl)ccc2C#N)CC1 (stereo not drawn),-3.342
21,CCc1cc(C(=O)N2CCCC2c2nc(O)cc(CC)n2)on1 (stereo not drawn),115.5
22,CCn1nc(C(C)C)cc1C(=O)NCCCOC,-18.28
23,O=C(Cn1cnc(-c2ccccc2)cc1=O)Nc1ccncc1,13.41
